Experimental data taken from PubChem BioAssay.
Active and inactive are the calls of the source.

Key:
[1] = tested on: Plasmodium falciparum Sir2 (PF13_0152, Sir2A); assay: pfSir2 binders on small-molecule microarrays, primary screen, biochemical, small-molecule microarray, 635 nm fluorescence (AID 1098); details: small-molecule microarray binding, fluorescence 635 nm; higher = more signal;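 further: score merges spot fluorescence intensity with its signal-to-noise ratio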
[2] = small-molecule microarray binders of probe aDKK1, primary screen, biochemical, biotinylated probe, 635/667 nm fluorescence (AID 1099); details: higher = more signal;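 further: score merges 667nm spot fluorescence with signal to noise across triplicate slides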
[3] = small-molecule microarray binders of probe aCHRDL2, primary screen, biochemical, biotinylated probe, 635/667 nm fluorescence (AID 1100); details: higher = more signal
[4] = splicing luciferase reporter signal modulators, primary screen, spliceosome inhibition project, cell-based, HEK293, splice +/- reporter (AID 1101); details: luminescence, 24 h, higher = more signal, called active from +8 up or from −8 down;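 further: HEK293 cells carrying a splicing-competent luciferase reporter gene; test concentration not given here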
[5] = target: Fibroblast growth factor 10 (Homo sapiens) (UniProt O15520); assay: FGF10 binders on small-molecule microarrays, primary screen, biochemical, small-molecule microarray, 635 nm fluorescence (AID 1102); details: FGF10 binding, fluorescence 635 nm, higher = more signal
Fibroblast growth factor 10 (Homo sapiens), sequence (O15520 whole entry, looked up): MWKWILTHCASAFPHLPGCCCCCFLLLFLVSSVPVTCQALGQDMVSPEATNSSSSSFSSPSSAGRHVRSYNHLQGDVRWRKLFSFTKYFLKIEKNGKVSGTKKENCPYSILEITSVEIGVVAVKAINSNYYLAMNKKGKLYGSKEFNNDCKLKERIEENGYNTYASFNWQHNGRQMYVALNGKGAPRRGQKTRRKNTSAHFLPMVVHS

[6] = tested on: glycogen synthase kinase-3 (GSK3A per assay name; protocol says GSK3B); assay: GSK3 binders on small-molecule microarrays, primary screen, biochemical, small-molecule microarray, 635 nm fluorescence, GSK3A (AID 1103); details: small-molecule microarray binding, fluorescence 635 nm; higher = more signal; further: the record names both GSK3A and GSK3B
[7] = target: Epidermal growth factor receptor (Homo sapiens) (UniProt P00533); assay: EGFR binders on small-molecule microarrays, primary screen, biochemical, small-molecule microarray, 635 nm fluorescence (AID 1104); details: EGFR binding, higher = more signal;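 further: score merges 667 nm emission intensity with spot signal to noise over triplicate slides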
Epidermal growth factor receptor (Homo sapiens), sequence (P00533 whole entry, looked up): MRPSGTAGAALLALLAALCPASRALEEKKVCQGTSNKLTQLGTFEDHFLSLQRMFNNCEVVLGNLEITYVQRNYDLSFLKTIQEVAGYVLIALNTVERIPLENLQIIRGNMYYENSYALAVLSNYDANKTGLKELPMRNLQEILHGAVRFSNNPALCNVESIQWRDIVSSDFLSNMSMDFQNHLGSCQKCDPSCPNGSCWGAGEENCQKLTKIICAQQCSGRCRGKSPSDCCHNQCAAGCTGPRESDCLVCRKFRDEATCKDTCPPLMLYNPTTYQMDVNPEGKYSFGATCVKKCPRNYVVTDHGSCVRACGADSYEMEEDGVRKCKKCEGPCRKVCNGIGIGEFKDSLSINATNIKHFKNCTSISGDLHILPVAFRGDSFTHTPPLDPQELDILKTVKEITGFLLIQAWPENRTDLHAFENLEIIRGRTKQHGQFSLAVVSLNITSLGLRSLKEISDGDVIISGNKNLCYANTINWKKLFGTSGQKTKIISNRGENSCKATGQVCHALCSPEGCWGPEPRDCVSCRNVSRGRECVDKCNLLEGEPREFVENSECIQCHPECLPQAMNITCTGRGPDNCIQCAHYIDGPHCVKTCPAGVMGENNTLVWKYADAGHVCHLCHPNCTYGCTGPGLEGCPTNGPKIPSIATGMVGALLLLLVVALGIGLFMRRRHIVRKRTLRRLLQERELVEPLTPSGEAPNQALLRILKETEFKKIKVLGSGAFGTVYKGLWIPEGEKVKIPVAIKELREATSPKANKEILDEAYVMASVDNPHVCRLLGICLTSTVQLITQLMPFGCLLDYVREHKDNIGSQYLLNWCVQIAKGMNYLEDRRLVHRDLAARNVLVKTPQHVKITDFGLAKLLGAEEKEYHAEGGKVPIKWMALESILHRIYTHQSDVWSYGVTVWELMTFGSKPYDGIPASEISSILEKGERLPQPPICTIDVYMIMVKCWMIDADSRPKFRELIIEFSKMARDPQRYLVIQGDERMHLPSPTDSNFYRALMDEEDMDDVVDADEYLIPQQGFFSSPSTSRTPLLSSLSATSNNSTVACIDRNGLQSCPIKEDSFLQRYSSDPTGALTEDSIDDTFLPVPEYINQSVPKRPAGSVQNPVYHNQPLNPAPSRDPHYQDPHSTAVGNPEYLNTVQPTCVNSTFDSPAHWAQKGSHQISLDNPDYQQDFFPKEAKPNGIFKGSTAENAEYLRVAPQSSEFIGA

[8] = target: Follistatin-related protein 3 (Homo sapiens) (UniProt O95633); assay: FSTL3 binders on small-molecule microarrays, primary screen, biochemical, small-molecule microarray, 635 nm fluorescence (AID 1105); details: FSTL3 binding, higher = more signal;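 further: score merges emission near 667 nm and signal to noise per printed spot across three slides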
Follistatin-related protein 3 (Homo sapiens), sequence (O95633 whole entry, looked up): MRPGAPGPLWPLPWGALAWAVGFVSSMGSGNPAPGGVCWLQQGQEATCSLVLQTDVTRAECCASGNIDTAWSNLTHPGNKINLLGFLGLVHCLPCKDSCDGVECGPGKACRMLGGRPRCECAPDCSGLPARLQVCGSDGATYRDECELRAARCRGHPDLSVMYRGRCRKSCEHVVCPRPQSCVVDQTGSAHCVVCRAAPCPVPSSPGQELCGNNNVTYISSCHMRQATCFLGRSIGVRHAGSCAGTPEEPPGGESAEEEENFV

[9] = target: Dickkopf-related protein 1 (Homo sapiens) (UniProt O94907); assay: DKK1 binders on small-molecule microarrays, primary screen, biochemical, small-molecule microarray, 635 nm fluorescence scan (AID 1106); details: DKK1 binding, higher = more signal;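 further: score merges emission near 667 nm with signal to noise over three replicate slides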
Dickkopf-related protein 1 (Homo sapiens), sequence (O94907 whole entry, looked up): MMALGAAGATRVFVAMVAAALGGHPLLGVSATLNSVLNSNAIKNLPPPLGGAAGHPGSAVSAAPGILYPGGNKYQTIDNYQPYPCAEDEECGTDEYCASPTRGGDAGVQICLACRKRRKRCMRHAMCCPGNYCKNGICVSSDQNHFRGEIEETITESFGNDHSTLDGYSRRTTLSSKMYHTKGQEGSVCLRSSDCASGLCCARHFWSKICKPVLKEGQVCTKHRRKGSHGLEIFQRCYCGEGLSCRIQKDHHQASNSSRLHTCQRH

[10] = tested on: Inhibin beta A chain (activin A); assay: INHBA (activin A) binders on microarrays, primary screen, biochemical, small-molecule microarray, 635 nm fluorescence scan (AID 1107); details: small-molecule microarray binding, higher = more signal;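 further: mouse activin A protein probed at 4.33 µg/mL on printed slides; score merges bound-protein fluorescence near 667 nm with spot signal-to-noise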
[11] = tested on: Human papillomavirus type 1a protein E7 (residues 44-93); assay: HPV1a E7 fragment binders on microarrays, primary screen, biochemical, small-molecule microarray, residues 44-93, 635 nm fluorescence (AID 1108); details: small-molecule microarray binding, fluorescence 635 nm; higher = more signal;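 further: E7 fragment applied at 1 µg/mL in TBST for 1 h at 4 C; score combines spot fluorescence with its signal to noise ratio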
[12] = modulators of HCV replicon luciferase signal, primary screen, HCV replication inhibitor project, Huh7 cells, luciferase reporter (AID 1109); details: 48 h, higher = more signal;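 further: huh7 hepatoma cells harbouring a luciferase neomycin HCV replicon reporter; luciferase luminescence as measure of HCV replicon replication; test concentration not given here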
[13] = target: Left-right determination factor 2 (Homo sapiens) (UniProt O00292); assay: LEFTY2 binders on small-molecule microarrays, primary screen, biochemical, small-molecule microarray, 635 nm fluorescence scan (AID 1110); details: LEFTY2 binding, higher = more signal
Left-right determination factor 2 (Homo sapiens), sequence (O00292 whole entry, looked up): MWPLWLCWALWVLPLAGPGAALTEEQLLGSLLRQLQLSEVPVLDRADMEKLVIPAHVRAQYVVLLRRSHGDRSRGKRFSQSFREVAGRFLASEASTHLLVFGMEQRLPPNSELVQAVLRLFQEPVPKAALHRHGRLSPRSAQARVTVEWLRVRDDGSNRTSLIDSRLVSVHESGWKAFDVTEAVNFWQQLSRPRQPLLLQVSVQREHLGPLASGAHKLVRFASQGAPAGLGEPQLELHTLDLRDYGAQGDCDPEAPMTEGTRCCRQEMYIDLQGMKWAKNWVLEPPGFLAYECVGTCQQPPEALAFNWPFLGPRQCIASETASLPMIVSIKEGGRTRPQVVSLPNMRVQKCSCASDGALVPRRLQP

[14] = target: Calmodulin-1 (Homo sapiens) (UniProt P0DP23); assay: CALM1 binders on microarrays, EGTA buffer, profiling panel, biochemical, small-molecule microarray, Cy5-labelled CALM1 (AID 1111); details: Cy5-CALM1 binding fluorescence, higher = more signal;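 further: labelled calmodulin applied in Tris saline Tween buffer holding calcium plus EGTA and DTT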
[15] = target: Calmodulin-1 (Homo sapiens) (UniProt P0DP23); assay: calcium-bound CALM1 binders on microarrays, profiling panel, artefact control for SMM control-protein annotation, biochemical, small-molecule microarray, Cy5-labelled CALM1, plus calcium (AID 1112); details: Cy5-CALM1 binding fluorescence, higher = more signal;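 further: score merges spot fluorescence with signal to noise from triplicate slides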
[16] = small-molecule microarray binders of probe aWnt5a, primary screen, biochemical, biotinylated probe, 635/667 nm fluorescence (AID 1113); details: higher = more signal;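 further: score merges 667 nm fluorescence intensity with signal-to-noise per printed feature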
[17] = small-molecule microarray binders of probe aShh, primary screen, biochemical, biotinylated probe, 635/667 nm fluorescence (AID 1114); details: higher = more signal;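 further: probe is biotin-labelled aShh protein from a stem cell growth factor screen; measures binding of labelled protein to compounds printed on the slide; score merges feature fluorescence at 667 nm with signal-to-noise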
[18] = small-molecule microarray binders of probe aNog, primary screen, biochemical, biotinylated probe, 635/667 nm fluorescence (AID 1115); details: higher = more signal;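 further: probe is biotinylated aNog protein used at 0.15 µg/mL for 1 h at 4 C; z-score combines 667 nm fluorescence of each spot with its signal to noise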
[19] = target: Torsin-1A-interacting protein 1 (Homo sapiens) (UniProt Q5JTV8); assay: LAP1 binders from COS7 cell lysate, primary screen, small-molecule microarray, 635/667 nm fluorescence (AID 1116); details: COS7-hLAP1 lysate binding, 635 nm fluorescence, higher = more signal
Torsin-1A-interacting protein 1 (Homo sapiens), sequence (Q5JTV8 whole entry, looked up): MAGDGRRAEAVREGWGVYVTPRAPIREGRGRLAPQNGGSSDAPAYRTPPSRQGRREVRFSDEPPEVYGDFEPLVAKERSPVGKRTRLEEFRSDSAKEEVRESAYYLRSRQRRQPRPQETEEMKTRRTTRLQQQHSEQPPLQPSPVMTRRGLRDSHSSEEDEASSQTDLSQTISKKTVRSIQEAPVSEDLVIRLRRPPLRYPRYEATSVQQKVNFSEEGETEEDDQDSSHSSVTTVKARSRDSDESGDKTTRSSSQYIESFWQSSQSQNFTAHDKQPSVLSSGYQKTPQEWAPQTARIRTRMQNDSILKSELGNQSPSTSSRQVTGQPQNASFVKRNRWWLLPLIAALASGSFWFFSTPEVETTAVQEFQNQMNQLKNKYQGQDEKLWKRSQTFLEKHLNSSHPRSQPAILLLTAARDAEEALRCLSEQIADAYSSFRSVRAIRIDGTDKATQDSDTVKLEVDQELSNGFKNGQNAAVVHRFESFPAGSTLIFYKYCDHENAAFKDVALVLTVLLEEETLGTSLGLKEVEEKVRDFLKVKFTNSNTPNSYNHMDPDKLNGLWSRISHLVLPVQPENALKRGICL

[20] = target: Alpha-bungarotoxin (Bungarus multicinctus) (UniProt P60615); assay: alpha-bungarotoxin binders on microarray, profiling panel, artefact control for SMM control protein annotation, biochemical, small-molecule microarray, Alexa647 label, 635/667 nm fluorescence (AID 1117); details: alpha-BTX-A647 binding fluorescence, higher = more signal
Alpha-bungarotoxin (Bungarus multicinctus), sequence (P60615 whole entry, looked up): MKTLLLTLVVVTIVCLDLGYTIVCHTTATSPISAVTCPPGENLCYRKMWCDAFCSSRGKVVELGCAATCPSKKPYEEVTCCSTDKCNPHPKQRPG

SMILES | composite z-score [1] | composite z-score [2] | composite z-score [3] | z-score [4] | composite z-score [5] | composite z-score [6] | composite z-score [7] | composite z-score [8] | composite z-score [9] | composite z-score [10] | composite z-score [11] | z-score [12] | composite z-score [13] | composite z-score [14] | composite z-score [15] | composite z-score [16] | composite z-score [17] | composite z-score [18] | composite z-score [19] | composite z-score [20]
CC(=O)NCCCC[C@@H]1NC(=O)[C@@H]2C[C@H](C(=O)NCCCCCC[N+](C)(C)C)[C@H](c3ccc(O)cc3)N2C1=O | 1.42 | -0.134 | -0.208 | -0.0826 (inactive) | 0.518 | 0.224 | 0.0882 | 0.977 | 1.12 | 0.645 | 1.11 | 0.825 | 0.943 | -0.504 | -0.901 | -0.15 | 0.0278 | -0.347 | 0.343 | -0.659
CC[C@H](C)C(=O)O[C@H]1CC[C@]2(C)C3=C(CCC2C1(C)C)[C@]1(C)CC[C@H]([C@H](C)CCCC(C)C)[C@@]1(C)CC3 (stereo not given in full) | 0.479 | -0.0754 | -0.314 | -0.634 (inactive) | 0.48 | 0.634 | 0.65 | 0.487 | 0.474 | 0.0848 | 0.758 | -0.492 | 0.405 | -0.367 | -0.468 | -0.0462 | -0.0769 | -0.31 | 0.14 | 0.332
C=CCC(OC(C)=O)[C@@H]1[C@@H](N(Cc2cccc3ccccc23)C(=O)c2ccc(-c3ccccc3)cc2)c2cc(OCCCO)ccc2N1C(=O)c1ccc2ccccc2n1 (stereo not given in full) | 0.0273 | 0.052 | 0.265 | -0.395 (inactive) | 0.186 | 0.159 | -0.0618 | 0.389 | 0.19 | 1.31 | 0.237 | 0.15 | 0.258 | 0.249 | 0.979 | -0.0685 | 0.158 | -0.278 | 0.529 | -0.0098
CCOC(=O)C1=C[C@@H](C(C)(C)C)N(S(=O)(=O)c2ccc(C)cc2)[C@H]1c1ccccc1Cl | 0.993 | 1.18 | 1.11 | -0.232 (inactive) | 0.915 | 1.29 | 0.292 | 1.18 | 0.0627 | 0.0829 | 0.694 | -1.8 | 0.633 | 1.95 | 0.84 | 0.1 | -0.177 | 0.527 | 1.13 | 1.73
Cc1ccc(S[C@]2(C(=O)NCCN3CCOCC3)CC(=O)N(C3CCCCC3)[C@@H]2c2ccc(CO)cc2I)cc1 | 0.567 | -0.69 | -0.13 | -0.341 (inactive) | 1.29 | 1.19 | 0.0803 | 1.19 | -0.0675 | 0.714 | 1.46 | -3.05 | 0.134 | 0.562 | 0.326 | 0.0214 | 0.23 | -0.0098 | 1.37 | 1.23
